Screening results from PubChem.
Only some compounds are listed: those with a hit (about 2.4% of all), similar ones and a draw of the others.
POLB inh: inhibitors of human DNA polymerase beta | P06746 | Pol beta primer extension/strand displacement, fluorescence kinetic | Potency, µM (highest dose often 114 µM), without a hit: at the highest dose activity change, negative = inhibition, most hits filed as inhibitors | hit rate 1.3% among 340,000 | AID 485314; also: potency is read from the fitted curve at half-maximal effect; % is scaled to controls: 0 for no effect and ±100 for the full control effect
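Preincubation: enzyme (10 nM) with compound, 15 min, RT. Reaction: substrate added to 50 nM final. Reads: 0 and 10 min. Analysis: normalized, Hill fit.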
Pol kappa inh-1: DNA polymerase kappa (human) inhibition | purified Pol kappa, fluorescent DNA synthesis assay, 10 min | Potency, µM (series often up to 107 µM), without a hit: at the top dose activity, negative = inhibition, hits mostly inhibitors | hit rate 0.53% among 400,000 | AID 588579; also: potency is read from the fitted curve at half-maximal effect; % is scaled to controls: 0 for no effect and ±100 for the full control effect
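First, compounds were pin-transferred onto 10 nM Pol kappa. After 15 min at room temperature, substrate was added to 50 nM final. Fluorescence was then measured kinetically at 0 and 10 min.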
FEN1 inhibitor: inhibitors of human flap endonuclease 1 | P39748 | AID 588795 | Potency, µM (doses to about 114 µM), for the others: at the highest dose activity change, negative = inhibition, usual class: inhibitors | hit rate 0.35% among 390,000 | Recombinant FEN1 flap cleavage, fluorescence, 15 min; also: potency is read from the fitted curve at half-maximal effect; % is scaled to controls: 0 for no effect and ±100 for the full control effect; nearly all actives have a fitted effect of over 65% in size
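With each library titrated from low to high concentration, compounds met 10 nM FEN1 for 15 min at room temperature before 50 nM substrate was added; readings at 0 and 15 min fed four-parameter Hill curve fits.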
POLI inh: blocks human DNA polymerase iota activity; Q9UNA4; hit rate 1% among 390,000; Pol iota fluorescent replication assay, 10 min; AID 588590; Potency, µM (titrated, usually from 115 µM), without a hit: at the top dose activity, negative = inhibition, actives largely listed as inhibitors; also: potency is read from the fitted curve at half-maximal effect
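Fluorescent replication assay read twice, at 0 min and 10 min after adding 50 nM (final) substrate. Enzyme (10 nM) and compounds were first incubated 15 min at room temperature; enzyme-free buffer wells were negative controls.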
Pol eta inh-1: inhibitors of human DNA polymerase eta; AID 588591; recombinant Pol eta, fluorescent DNA replication assay; Q9Y253; Potency, µM (titrated, usually from 114 µM), for inactives: at the top dose activity change, negative = inhibition, most hits filed as inhibitors; hit rate 1.2% among 390,000; also: potency is read from the fitted curve at half-maximal effect; % is scaled to controls: 0 for no effect and ±100 for the full control effect
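Fluorescent replication assay: 50 nM final substrate added after a 15 min room-temperature compound preincubation with 10 nM enzyme. Signal taken at 0 min and again at 10 min.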
TDP1 inh: inhibitors of human tyrosyl-DNA phosphodiesterase TDP1; Q9NUW8; recombinant TDP1, AlphaScreen DNA substrate cleavage; Potency, µM (titrated, usually from 130 µM), for the others: top-dose activity change, negative = inhibition, most hits filed as inhibitors; hit rate 0.28% among 350,000; AID 485290; also: potency is read from the fitted curve at half-maximal effect; % is scaled to controls: 0 for no effect and ±100 for the full control effect; nearly all actives have a fitted effect of over 40% in size
Target sequence (Q9NUW8 whole entry, looked up): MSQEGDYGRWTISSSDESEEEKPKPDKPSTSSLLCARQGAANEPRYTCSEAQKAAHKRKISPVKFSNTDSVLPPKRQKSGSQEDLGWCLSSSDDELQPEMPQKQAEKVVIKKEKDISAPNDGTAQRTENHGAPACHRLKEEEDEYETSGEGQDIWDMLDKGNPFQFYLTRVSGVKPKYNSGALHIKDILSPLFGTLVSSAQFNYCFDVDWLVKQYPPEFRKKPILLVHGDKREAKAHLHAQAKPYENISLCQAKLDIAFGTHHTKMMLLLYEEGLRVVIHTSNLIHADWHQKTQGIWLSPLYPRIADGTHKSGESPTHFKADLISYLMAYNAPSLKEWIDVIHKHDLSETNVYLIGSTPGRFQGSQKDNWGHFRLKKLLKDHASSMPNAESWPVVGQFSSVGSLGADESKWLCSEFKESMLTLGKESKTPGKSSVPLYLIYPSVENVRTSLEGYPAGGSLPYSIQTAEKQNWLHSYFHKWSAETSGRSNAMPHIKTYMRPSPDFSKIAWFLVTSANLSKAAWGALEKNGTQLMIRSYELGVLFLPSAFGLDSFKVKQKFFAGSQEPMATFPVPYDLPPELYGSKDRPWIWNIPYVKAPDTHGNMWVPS
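Compounds were preincubated with Tdp1 (1 nM final) for 15 min at room temperature before substrate (15 nM final) started a 5 min reaction; beads (10 ug/ml final) were then added for 10 min before AlphaScreen detection.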
GALK confirm: galactokinase (human) inhibition, confirmation. purified GALK, Kinase-Glo ATP depletion luminescence. Potency, µM (series often up to 115 µM), for the others: at the highest dose activity, negative = inhibition, most hits filed as inhibitors. shares compounds with Pol eta inh-1. hit rate 70% among 150
GALK redox cs: counter-screen for GALK inhibitors: redox cycling H2O2 generation; shares compounds with Pol eta inh-1; Phenol red-HRP H2O2 redox cycling, absorbance 600 nm; Potency, µM (doses to about 115 µM), for inactives: at the top dose activity change, negative = H2O2 signal, usual class: inhibitors; hit rate 40% among 150
HEK293 viability: reduces HEK-293 cell viability in GALK counter-screen; shares compounds with Pol eta inh-1; HEK-293 viability, ATP luminescence (CellTiter-Glo), 24/48 h; Potency, µM (titrated, usually from 46.1 µM), inactives show at the highest dose activity change, negative = cytotoxicity, actives largely listed as inhibitors; hit rate 10% among 170; AID 2547; also: potency is read from the fitted curve at half-maximal effect; % is scaled to controls: 0 for no effect and ±100 for the full control effect
Pol kappa inh-2: Pol kappa (human) inhibition, cherry-pick confirmation; shares compounds with Pol eta inh-1; purified Pol-kappa, fluorescent strand-displacement substrate; Potency, µM, hits mostly inhibitors; hit rate 76% among 920; AID 720501; also: potency is read from the fitted curve at half-maximal effect
Pol eta inh-2: confirmation of human DNA polymerase eta inhibitors | shares compounds with Pol eta inh-1 | Pol eta primer extension, TAMRA/BHQ fluorescence, 10 min | Potency, µM, actives largely listed as inhibitors | hit rate 64% among 2,600; also: potency is read from the fitted curve at half-maximal effect
Starred values were filed as active, the others as inactive; u = inconclusive; x = no result shown; [ ] = dose if it differs, or a comment. Calls follow the shape of the dose curve; as a rule, active = well fitted curve in the direction sought with a large enough effect; inconclusive = small, poorly fitted or top-dose-only effect, or another doubt; inactive = no such curve, though single readings can be large; an effect the other way counts as inactive or inconclusive.

SMILES | POLB inh | Pol kappa inh-1 | FEN1 inhibitor | POLI inh | Pol eta inh-1 | TDP1 inh | Pol eta inh-2 | others
COC(=O)C[C@@](O)(CCC(C)(C)O)C(=O)O[C@@H]1C(OC)=C[C@]23CCCN2CCc2cc4c(cc2[C@@H]13)OCO4 | x | 12.5%[60.1 µM] | x | x | x | 3.6% | x
CC1=NN(c2ccccc2)C(=O)C1/C=C1\C(=O)NC(=O)N(c2cc(C)cc(C)c2)C1=O (stereo not drawn) | -8.4% | -5.1% | 6.2% | u | -10.8% | 2.5% | x
Cc1ccc2c(c1Cl)NC(C(=O)O)C1CC(Sc3ccccc3[N+](=O)[O-])C(Cl)C21 (stereo not drawn) | u | u | u | u | 44.7µM* | 1.9% | u
O=C1NC(=S)NC(=O)C1=Cc1cccc2cc3ccccc3cc12 | -4.1% | -4.5% | u | 35.5µM* | 50.1µM* | -12.7% | u
O=C1NC(=S)NC(=O)C12C(c1ccccc1)NC(=S)NC2c1ccccc1 (stereo not drawn) | 0.6% | -6.4% | 14.8% | 20µM* | 50.1µM* | -10.5% | u
CCCCC(=O)N/N=C/c1c(O)n(Cc2ccco2)c(=O)[nH]c1=O | u | -7.5% | -6.5% | u | u | 4.1% | x
O=C(Cc1ccc(S(=O)(=O)N2CCCC2)s1)N1CCN(c2ccc(F)cc2)CC1 | 31.6µM* | u | u | u | u | x | 84.9*
CC1=C(O)C(=O)C=C2C1=CC=C1C2(C)CCC2(C)C3CC(C)(C(=O)O)CCC3(C)CCC12C (stereo not drawn) | x | 31.6µM* | 39.8µM* | 3.55µM* | 7.94µM* | x | 33.8*
Cc1ccc(N2C(=O)NC(=O)/C(=C/c3cnn(-c4ccc(C)cc4)c3)C2=O)cc1 | 35.5% | -18.8% | 3.2% | 2.6% | 8.2% | -5.3% | x
C=CC(=O)OCC | x | x | x | x | x | 7.0% | x
Cc1cccc(N2C(=O)NC(=O)/C(=C\c3cc(C)n(-c4sc5c(c4C#N)CCCC5)c3C)C2=O)c1C | u | -21.2% | -31.2% | 20µM* | 20µM* | -7.9% | 30.1*
COc1cc(CC2C(=O)N(C)C(=O)N(C)C2=O)ccc1OCc1ccccc1 | 25.5% | -2.7% | -10.7% | -17.8% | 7.3% | -1.0% | x
CCCCCC[C@H]1C(=O)O[C@H](C)[C@H](NC(=O)c2cccc(NC=O)c2O)C(=O)O[C@@H](C)[C@@H]1OC(=O)CC(C)C | x | -13.2%[19.4 µM] | x | x | x | 20.8%[56.1 µM] | x
CC1=C(O)C(=O)[C@H]2O[C@@H]2C1=O | x | u | x | x | x | 3.6%[56.1 µM] | x
Oc1cccc(Cl)c1 | x | x | x | x | x | 3.7% | x
CC(n1cc(C[C@H](N)C(=O)O)c2ccccc21)n1cc(C[C@H](N)C(=O)O)c2ccccc21 | x | 0.8%[19.4 µM] | x | x | x | 19.5% | x
OC[C@@H]1O[C@H](OC2[C@@H](O)[C@@H](O)[C@@H](O)O[C@@H]2CO)[C@H](O)[C@@H](O)[C@@H]1OC1O[C@H](CO)[C@@H](O)[C@H](O)[C@@H]1O (stereo partly drawn) | x | 15.7%[60.1 µM] | x | x | x | 9.5% | x
COC(=O)c1cc(Oc2ccc(Cl)cc2Cl)ccc1[N+](=O)[O-] | x | 0.1%[60.1 µM] | x | x | x | 18.7% | x
CCOc1ccc(NC(=O)CSc2oc(-c3ccccc3)nc2S(=O)(=O)c2ccc(Cl)cc2)cc1 | u | 0.0% | 10.1% | -4.8% | -8.1% | 2.9% | x
O=C(OC1Cc2c(O)cc(O)cc2OC1c1cc(O)c(O)c(O)c1)c1cc(O)c(O)c(O)c1 (stereo not drawn) | x | 0.562µM* | x | x | x | x | x | GALK confirm=9.43µM*;GALK redox cs=-9.8%;HEK293 viability=-6.9%
Cn1cccc1/C=C1\C(=O)NC(=O)N(Cc2ccccc2)C1=O | u | 50.1µM* | -1.4% | 22.4µM* | 35.5µM* | 5.0% | u
c1ccncc1 | x | x | x | x | x | 16.6% | x
Cc1cc(C)cc(N2C(=O)NC(=O)/C(=C\C=C\c3ccco3)C2=O)c1 | 28.2µM* | 39.8µM* | -13.4% | 22.4µM* | 17.8µM* | -1.9% | 30.1* | Pol kappa inh-2=18.9*
Cc1cccc(N2C(=O)NC(=O)/C(=C\c3ccc4c(c3)CCCN4Cc3ccccc3)C2=O)c1 | -27.6% | -1.0% | -18.3% | u | 22.4µM* | 5.5% | u
Cc1ccccc1N1C(=O)/C(=C/c2ccco2)C(=O)NC1=S | 0.316µM* | x | x | x | x | x | x | GALK confirm=u;GALK redox cs=-25.5%;HEK293 viability=-0.6%
SMILES | POLB inh | Pol kappa inh-1 | FEN1 inhibitor | POLI inh | Pol eta inh-1 | TDP1 inh | Pol eta inh-2 | others
COCCCn1c(N)c(C(=O)NCc2ccco2)c2nc3ccccc3nc21 | -34.8% | -9.7% | -10.0% | 82.5% | -13.1% | x | x | GALK confirm=u;GALK redox cs=-4.2%;HEK293 viability=u
O=C1NC(=O)N(CCC2=CCCCC2)C(=O)/C1=C/c1cccs1 | u | -39.5% | u | u | u | x | u
O=C(O)c1ccccc1-c1ccc(C=C2C(=O)N(c3ccccc3)C(=S)N(c3ccccc3)C2=O)o1 | 44.7µM* | u | u | u | 17.8µM* | x | 33.8* | Pol kappa inh-2=16.8*
CN1C(=O)C(=Cc2ccc(N3CCOCC3)o2)C(=O)N(C)C1=O | 1.7% | -13.2% | -3.6% | -11.8% | -8.0% | 2.7% | x
NC1=C([N+](=O)[O-])C(c2ccc3c(c2)OCO3)c2c(c3ccccc3oc2=O)O1 (stereo not drawn) | -18.4% | -11.2% | 11.0% | -5.2% | -4.3% | 6.2% | x
CCCC[C@@H](C)[C@@H](OC(=O)C[C@@H](CC(=O)O)C(=O)O)[C@H](C[C@@H](C)C[C@H](O)CCCC[C@@H](O)C[C@H](O)[C@H](C)N)OC(=O)C[C@H](CC(=O)O)C(=O)O | x | 5.1%[19.4 µM] | x | x | x | 12.2% | x
Cc1c(N=Cc2c(O)n(Cc3ccco3)c(=O)[nH]c2=O)c(=O)n(-c2ccccc2)n1C | u | -28.8% | -12.7% | u | 17.8µM* | -5.7% | u
N#Cc1c(-c2csc(-c3no[n+]([O-])c3C#N)c2)no[n+]1[O-] | x | x | x | x | x | x | u
